What follows are sequences tested against RIT1 (assay: pooled miR-30 sensor sort-seq; sequence = guide strand). Conditions: shRNA.
Note: reference of the scale not given here.

Sequence | sensor-assay potency score (higher = more potent)
TACACCACCAGCACCCAGCATC | -0.912
TATAGTAGCGGTATGCAGCAGA | 0.384
TAGCCTCTTCCATACACTGTTT | -0.898
TAAGCTGTTTAAACTCACGAAC | -0.618
TTCTTTCCTACGTATCTCCCGT | -0.212
TTATAAGCATCTTCAATGGTGG | -0.101
TTGGTGACCTGTCTTAGCTGTT | -0.52
TCGGACTCGATAAATAAGCTGT | -0.314

These sequences were tested against RNASE11 in the same assay as above. Conditions: shRNA.

Sequence | sensor-assay potency score (higher = more potent)
TTTAGTAAGACCCTAGTCCTAA | -0.427
TAATGAGGTAACACTATGGTAT | -0.534
TCTTTAATTATCTTCATTGTGC | -0.382
TTGGATTTTTCACTCCTCCAGT | -0.449
TTCGTCTGTAAATTCTTCTTTA | -0.406
TATTGCATCTCTTCGTCTGTAA | 0.018
TGATGCTTCTGCAAGAACCAGG | -0.377
TTATCTTCATTGTGCTTTCTGA | -0.608
TTCTGTACAAACTTGCAGCTGG | 0.788
TTCTCTAATGAGGTAACACTAT | -1.05
TTTAACTAACAGGATCGGGTTC | -0.116
TTGTGCTTTCTGATGCTTCTGC | 0.534

From the OligoGym collection
